Among the data in PubChem BioAssay (NCI) are growth values, retold here.

The panel holds about 83,000 compounds, 20% with a hit somewhere; the sample as a whole holds those more often.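 Step 1: grow cells in 96-well plates. Step 2: add test compound at a single concentration. Step 3: incubate 48 h. Step 4: record percent growth.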 Unmarked numbers belong to inactive results. Calls of active or inactive are those of the source. How the source made its calls: active means growth percent below 10; inactive means the rest.

What all share (assay): NCI-60 one-dose screen, 48 h (100 = growth as untreated, 0 = no growth, -100 = all killed)
Holding throughout (conditions): 10 µM unless noted

For assay [1], the system named is DU-145 prostate.
Assay [2] concerns K-562 leukemia.
The subject of assay [3] is MALME-3M melanoma.
Assay [4] has as its system MDA-MB-231 breast.
The subject of assay [5] is RXF 393 renal.
The test system of assay [6] is SF-268 CNS.
Assay [7] deals with SF-295 CNS.
Assay [8] relates to SF-539 CNS.
The test system of assay [9] is UACC-257 melanoma.
The test system of assay [10] is M14 melanoma.
The test system of assay [11] is HCT-15 colon.
Assay [12] deals with HT29 colon.
The subject of assay [13] is SNB-75 CNS.
Assay [14] has as its system SNB-19 CNS.
Assay [15] deals with U251 CNS.
Assay [16] has as its system PC-3 prostate.
In assay [17] the test system is SK-MEL-5 melanoma.
The subject of assay [18] is UACC-62 melanoma.
The subject of assay [19] is LOX IMVI melanoma.
Assay [20] has as its system SK-MEL-28 melanoma.

For `COc1ccc([C@H]2c3[nH]c4ccccc4c3C[C@H]3C(=O)N(CCCCCCC(=O)NO)CC(=O)N23)cc1`, the growth in assay [1] is 24.2%; in [2], 6.77% (active); in assay [3], -4% (active); in assay [4], 45.3%; in [5] it was 22.2%; in assay [6], 69.7%. Besides, the growth is 34.8% in assay [7]; 38.1% in assay [8]; 27.7% in assay [9]; 22.4% in assay [10]; 81% in [11]; 35% in assay [12]. For the same molecule, the growth was -0.662% (active) in assay [13]; 48.5% in [14]; 30.4% in assay [15]; 11.9% in assay [16]; 12.4% in assay [17]; 9.81% (active) in assay [18]. Besides, the growth in assay [19] was 13.1%; in [20], 4.8% (active).

Consider `C=CC(=O)N1CN(C(=O)C=C)CN(C(=O)C=C)C1`, for which the growth was 77% in assay [1]; 23.5% in assay [2]; -41.9% (active) in assay [3]; 103% in [4]; 10.2% in assay [5]; 85.3% in assay [6]. Further, the growth in assay [7] was 112%; in assay [8] it was 71.7%; in assay [9], 48%; in assay [10], 87.1%; in [11] it was 3.65% (active); in assay [12], 26.2%. Moreover, the growth in assay [13] is 60%; in assay [14], 107%; in [15], 88.9%; in [16] it was 90.8%; in [17], 71.5%; in assay [18] it was 74.3%. The growth in [19] is 71.4%; in [20] it was 72.7%.

As to `O=C(N/N=C\c1cc(Br)ccc1O)c1ccncc1`, the growth was 39.4% in assay [1]; 20.3% in assay [2]; 46.5% in assay [3]; 46.6% in [4]; 54.9% in assay [5]; 35.4% in [6]. Moreover, the growth was 55.7% in [7]; 34.3% in assay [8]; 11.5% in assay [9]; 19.2% in [10]; 21.4% in assay [11]; 36.3% in assay [12]. The growth in [13] is 76.4%; in [14], 53.7%; in assay [15], 28.6%; in [16], 48.3%; in assay [17], 39.8%; in assay [18], 1.24% (active). The growth in [19] is 18%; in assay [20] it was 45.8%.

Turning to `O=C1/C(=C/c2cc(F)cc(F)c2)Cc2cc(F)cc(F)c21`, the growth is 104% in assay [1]; 83.8% in assay [2]; 86% in [3]; 95.1% in assay [4]; 93.1% in [5]; 91.4% in assay [6]. Moreover, the growth in assay [7] is 95%; in [8], 89.8%; in assay [9], 113%; in assay [10] it was 82.6%; in [11], 95.4%; in assay [12], 92.3%. The growth in assay [13] was 93.9%; in [14] it was 86.8%; in [15], 104%; in assay [16], 88.1%; in assay [17], 76.8%; in assay [18], 85.6%. Besides, the growth in assay [19] was 86.8%; in [20] it was 96.7%.

As for `CC1CCCN(CCCCOc2ccc(-c3ccc(C#N)cc3)cc2)C1` (centres undefined), the growth in assay [1] is 101%; in assay [2], 62%; in assay [3] it was 120%; in assay [4] it was 84.6%; in assay [5], 94.6%; in [6] it was 92.5%. Moreover, the growth was 94.6% in assay [7]; 98.4% in assay [8]; 66.6% in [9]; 83.2% in [10]; 56.4% in assay [11]; 14.6% in assay [12]. The growth in assay [13] is 90.3%; in [14], 95.3%; in assay [15], 71.7%; in assay [16], 75.4%; in assay [17], 46.2%; in assay [18], 89.8%. Besides, the values for the growth in assay [19] and in assay [20] were 83.9% and 100%, respectively.

For `Cc1ccc(C)c(NC(=O)c2sc3c(=O)[nH]cnc3c2C)c1`, the growth was 108% in [1]; 29.6% in [2]; 62.6% in [3]; 97.4% in [4]; 90.1% in assay [5]; 101% in [6]. Moreover, the growth in [7] is 73.3%; in [8], 94.2%; in assay [9] it was 94.5%; in [10], 57.8%; in assay [11], 49.8%; in assay [12] it was 34.9%. Moreover, the growth in assay [13] was 81.1%; in assay [14], 91.7%; in assay [15] it was 86.1%; in [16] it was 83.4%; in assay [18], 61.1%; in assay [19] it was 85%. The growth in [20] was 89.3%.

For the molecule `O=C(CCl)Nc1cc(O)c2c(c1)C(=O)c1cccc(O)c1C2=O`, the growth in [1] is -82.5% (active); in [2], -46.2% (active); in [3] it was -72.9% (active); in [4], -27.7% (active); in [5], -67.1% (active); in assay [6], -49.5% (active). Moreover, the growth in [7] was 61.7%; in assay [8], -32.3% (active); in assay [9], 5.96% (active); in assay [10], -33.2% (active); in assay [11] it was -82.2% (active); in [12], -88% (active). Further, the growth in assay [13] was 7.38% (active); in assay [14], -36.5% (active); in assay [15] it was -96.2% (active); in assay [16] it was -63.6% (active); in assay [17], -95% (active); in assay [18], -67.3% (active). In addition, the figures for the growth in assay [19] and in [20] were -68.2% (active) and 2.89% (active), respectively.

For `COc1ccc2nc3cc(Cl)ccc3c(NC(=O)CSc3ccc(Cl)cc3)c2c1`, the growth is -98.3% (active) in assay [1]; -3.86% (active) in assay [2]; -77.1% (active) in [3]; -69.3% (active) in assay [4]; -99.1% (active) in [5]; -88.9% (active) in assay [6]. Also, the growth in assay [7] is -86.2% (active); in assay [8] it was -91.9% (active); in [9], -90% (active); in assay [10], -97.4% (active); in assay [11] it was -53.6% (active); in assay [12], -78.3% (active). For the same molecule, the growth in assay [13] is -99.2% (active); in assay [14] it was -86.4% (active); in assay [15] it was -90.6% (active); in assay [16] it was -81.8% (active); in assay [17], -98% (active); in assay [18] it was -80% (active). Besides, the growth is -80.3% (active) in [19] and -96.8% (active) in assay [20].
